Drawing on the supplement of paper PMC10981050, this text covers cell viability for 40 molecules.

Structures can show the parent of a compound that is named as a salt.

For this assay, the system named is MARIMO. Description: cell viability relative to vehicle control; higher = less cytotoxic. Particulars: 10 µM; SRSF2 genotype: SRSF2 wt/wt. The essentials: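 CRISPR-edited mutant clones and isogenic wild-type clones from four leukaemia lines were screened against Selleck bioactive, kinase and epigenetic probe libraries, with identity-inconsistent compounds excluded. Each compound was acoustically dispensed at a single 10 µM dose into 384-well plates holding 2000 cells in 50 µL medium per well. After 48 h the supernatant was removed and CellTiter-Glo luminescence was read. Viability was expressed as percent of the on-plate vehicle control and analysed in Genedata Screener.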
A word on the cell viability: it is a read-out of living cells in per cent, often relative to untreated cells. As for `Cc1cc(C)c(-c2csc(NC(=O)c3ccccc3)n2)c(C)c1`, the cell viability is 31.6%.

As to `O=C(/C=C/c1ccc(O[C@@H]2O[C@H](CO)[C@@H](O)[C@H](O)[C@H]2O)cc1)c1ccc(O)cc1O` [Isoliquiritin], the cell viability worked out at 97.6%.

For `COc1ccc(-c2oc3c(CC=C(C)C)c(O)cc(O)c3c(=O)c2O[C@@H]2O[C@@H](C)[C@H](O)[C@@H](O)[C@H]2O)cc1` [Baohuoside I], the cell viability is 107%.

`CCCCCCCCCC(=O)N[C@@H](Cc1c[nH]c2ccccc12)C(=O)N[C@H](CC(N)=O)C(=O)N[C@@H](CC(=O)O)C(=O)N[C@@H]1C(=O)NCC(=O)N[C@@H](CCCN)C(=O)N[C@@H](CC(=O)O)C(=O)N[C@H](C)C(=O)N[C@@H](CC(=O)O)C(=O)NCC(=O)N[C@H](CO)C(=O)N[C@@H]([C@H](C)CC(=O)O)C(=O)N[C@@H](CC(=O)c2ccccc2N)C(=O)O[C@@H]1C` [Daptomycin]: the cell viability was determined as 103%.

Regarding `c1ccc2occc2c1` [2,3-Benzofuran], the cell viability is 107%.

As to `O=C(O)CC(C(=O)O)n1c(O)c(C2=c3cc(Br)ccc3=NC2=O)sc1=S` (stereo not given), the cell viability was found to be 100%.

`CCN1CCN(c2cc3c(cc2F)c(=O)c(C(=O)O)cn3C2CC2)CC1` [Enrofloxacin]: the cell viability came out at 111%.

For `COc1ccc2c(c1O)-c1c(O)c(OC)cc3c1[C@H](C2)[N+](C)(C)CC3` [Magnoflorine], the cell viability was determined as 105%.

`CC(=O)OCC(=O)[C@@]1(O)CC[C@H]2[C@@H]3CCC4=CC(=O)CC[C@]4(C)[C@@]3(F)[C@@H](O)C[C@@]21C` [Fludrocortisone acetate]: the cell viability came out at 109%.

Take `NC(=O)NO` [Hydroxyurea (Cytodrox)]: the cell viability turned out to be 105%.

As to `Nc1ncnc2c1nc(Br)n2[C@@H]1O[C@@H]2COP(=O)(O)O[C@H]2[C@H]1O` [8-Bromo-cAMP], the cell viability turned out to be 96.1%.

As to `Cc1cccc(Nc2nc(-c3ccncc3)cs2)c1`, the cell viability came out at 64.4%.

As to `CC12CCC(CC1)C(C)(C)O2` [Eucalyptol], the cell viability is 101%.

`CCc1c(Cl)c(O)c(Cl)c(O)c1C(=O)O[C@H]1[C@H](O)[C@H](OC)[C@H](OC/C2=C\C=C\C[C@H](O)/C(C)=C/[C@H](CC)[C@@H](O[C@@H]3OC(C)(C)[C@@H](OC(=O)C(C)C)[C@H](O)[C@@H]3O)/C(C)=C/C(C)=C/C[C@@H]([C@@H](C)O)OC2=O)O[C@@H]1C` [Fidaxomicin]: the cell viability turned out to be 91.3%.

As to `CO[C@H]1/C=C/O[C@@]2(C)Oc3c(C)c(O)c4c(O)c(c(/C=N/N5CCN(C)CC5)c(O)c4c3C2=O)NC(=O)/C(C)=C\C=C\[C@H](C)[C@H](O)[C@@H](C)[C@@H](O)[C@@H](C)[C@H](OC(C)=O)[C@@H]1C` [Rifampin], the cell viability was 116%.

With `COc1ccc(C2CNC(=O)C2)cc1OC1CCCC1` (stereo not drawn) [S-(+)-Rolipram], the cell viability turned out to be 110%.

As for `C#C[C@]1(O)CC[C@H]2[C@@H]3CCc4cc(OC5CCCC5)ccc4[C@H]3CC[C@@]21C` [Quinestrol], the cell viability amounted to 57.9%.

Take `COc1cccc2cc(-c3nc([C@H]4CC[C@H](C(=O)O)CC4)n4ncnc(N)c34)[nH]c12`: the cell viability amounted to 47.1%.

Take `O=C(/C=C/c1ccc(O)c(O)c1)c1ccc(O)cc1O` [Butein]: the cell viability stood at 64.7%.

In the case of `CN(C)c1ccc(C(=O)NCCCCCCC(=O)NO)cc1`, the cell viability turned out to be 14.2%.

As to `O=c1c2cc(O[C@@H]3O[C@H](CO)[C@@H](O)[C@H](O)[C@H]3O)c(O)cc2oc2cc(O)c([C@@H]3O[C@H](CO)[C@@H](O)[C@H](O)[C@H]3O)c(O)c12` [Neomangiferin], the cell viability stood at 91.2%.

As to `O=c1[nH]c(=O)n([C@H]2C[C@H](O)[C@@H](CO)O2)cc1/C=C/Br` [Brivudine], the cell viability is 102%.

For the molecule `Cc1c(C(=O)Nc2ccc(Oc3ccnc4[nH]cc(-c5ccccc5)c34)c(F)c2)c(=O)n(-c2ccc(F)cc2)n1C`, the cell viability was found to be 88.2%.

Turning to `CC(=O)CCc1ccc(OC(C)=O)cc1` [Pherocon (4-(4-Acetoxyphenyl)-2-butanone)], the cell viability came out at 107%.

On to `C[C@@H](N)[C@H]1CC[C@H](C(=O)Nc2ccncc2)CC1`, for which the cell viability came out at 94.6%.

Take `COC(=O)C=Cc1ccc(O)c(OC)c1` [Ferulic acid methyl ester]: the cell viability is 104%.

With `CN1C(N)=N[C@](C)(c2cc(NC(=O)c3ccc(F)cn3)ccc2F)CS1(=O)=O` [Verubecestat (MK-8931)], the cell viability turned out to be 96.1%.

With `C[C@H]1O[C@@H](Oc2c(-c3cc(O)c(O)c(O)c3)oc3cc(O)cc(O)c3c2=O)[C@@H](O)[C@@H](O)[C@@H]1O` [Myricitrin (Myricitrine)], the cell viability stood at 102%.

As for `O=C(O)C1=CO[C@@H](O[C@@H]2O[C@H](CO)[C@@H](O)[C@H](O)[C@H]2O)[C@H]2[C@@H]1C=C[C@]2(O)CO` [Monotropein], the cell viability stood at 106%.

For the molecule `CNC(=O)[C@H](Cc1c[nH]c2ccccc12)NC(=O)[C@@H](CC(=O)NO)CC(C)C` [Ilomastat (GM6001, Galardin)], the cell viability came out at 97.5%.

Turning to `COC(c1ccccc1)(c1ccccc1)[C@H](Oc1nc(C)cc(C)n1)C(=O)O` [Ambrisentan], the cell viability was 109%.

Regarding `COc1ccc2c3c1O[C@H]1C[C@@H](O)C=C[C@@]31CCN(C)C2` [Galanthamine], the cell viability amounted to 106%.

Take `CCC(=O)O[C@@H]1CC(=O)O[C@H](C)C/C=C/C=C/[C@H](O)[C@H](C)C[C@H](CC=O)[C@H](O[C@@H]2O[C@H](C)[C@@H](O[C@H]3C[C@@](C)(O)[C@@H](OC(=O)CC)[C@H](C)O3)[C@H](N(C)C)[C@H]2O)[C@H]1OC` [Midecamycin]: the cell viability is 102%.

As for `O=C(O)CCc1ccc(O)cc1O` [Hydroumbellic acid], the cell viability amounted to 104%.

Consider `CCCn1/c(=N/C(=O)c2cccc(C(N)=O)c2)[nH]c2ccccc21` [Takinib], for which the cell viability was determined as 103%.

In the case of `Cc1cc(F)c(Nc2ncnc3cc(OCc4ccccc4)ccc23)cc1O`, the cell viability was determined as 97.9%.

For the molecule `COc1ccc(NC(=O)c2ccc(C(=N)N(C)C)cc2)c(C(=O)Nc2ccc(Cl)cn2)c1` [Betrixaban maleate], the cell viability stood at 89.9%.

For the molecule `Cc1cn([C@H]2C=C[C@@H](CO)O2)c(=O)[nH]c1=O` [Stavudine], the cell viability worked out at 96.1%.

As for `O=C1/C(=C/c2cccs2)CC/C1=C\c1cccs1`, the cell viability was determined as 104%.

As to `CN1CC(=O)N2[C@H](c3ccc4c(c3)OCO4)c3[nH]c4ccccc4c3C[C@@H]2C1=O` [Tadalafil (Cialis)], the cell viability stood at 105%.
